Values without a mark were called inactive.

This assay deals with Vero E6 infected with SARS-CoV-2. As to the kind of experiment: SARS-CoV-2 infection rate relative to infected DMSO; higher = more infection, active = 60 or less. Particulars: 24 h.
As to `C=CC(=O)Nc1cccc(Oc2nc(Nc3ccc(N4CCN(C)CC4)cc3OC)ncc2Cl)c1` (0.833333 µM), the SARS-CoV-2 infection rate was 115%. Consider `COc1ccc(CCNCC(O)COc2cccc(C)c2)cc1OC` (stereo not given) [bevantolol] (10 µM), for which the SARS-CoV-2 infection rate is 110%. The value for `COc1cc2c(cc1C(F)(F)F)N(C(=O)Nc1cc(F)cc(-c3cccnc3)c1)CC2` (10 µM) was 106%; that for `N#CC(=C(/N)Sc1ccccc1N)/C(C#N)=C(/N)Sc1ccccc1N` (10 µM) was 113%. As to `CC(C)c1ccc(NC(=O)c2cccs2)c(-c2nc3ccccc3[nH]c2=O)c1` (10 µM), the SARS-CoV-2 infection rate was 83%. For `C[C@@H]1NC(=O)[C@@H](N)CNC(=O)[C@H](C2CCNC(=N)N2)NC(=O)/C(=C/NC(N)=O)NC(=O)[C@H](CNC(=O)CC(N)CCCN)NC1=O.N=C1NCC[C@H]([C@@H]2NC(=O)/C(=C/NC(N)=O)NC(=O)[C@H](CNC(=O)C[C@@H](N)CCCN)NC(=O)[C@H](CO)NC(=O)[C@@H](N)CNC2=O)N1` [capreomycin] (10 µM), the SARS-CoV-2 infection rate is 100%. Turning to `CC1(C)[C@@H](OC(=O)CCC(=O)O)CC[C@]2(C)[C@H]3C(=O)C=C4[C@@H]5C[C@@](C)(C(=O)O)CC[C@]5(C)CC[C@@]4(C)[C@]3(C)CC[C@@H]12` (10 µM), the SARS-CoV-2 infection rate was 106%.

With `COC(=O)c1cnn(-c2ccc(F)cc2F)c1/C=N/NC(=S)NC(C)(C)C` (10 µM), the SARS-CoV-2 infection rate was 74%. Turning to `COc1ccc(Nc2ncnc3ccc(OC)cc23)cc1` (10 µM), the SARS-CoV-2 infection rate is 122%. Take `CC#C[C@@H](CC(=O)O)c1ccc(OCc2cccc(-c3ccc(C(F)(F)F)cc3)c2)cc1` (10 µM): the SARS-CoV-2 infection rate was 108%.

For the compound `CCCCN1[C@@H]2CC[C@H]1C[C@@H](OC(c1ccc(F)cc1)c1ccc(F)cc1)C2` (0.833333 µM), the SARS-CoV-2 infection rate is 86%. Turning to `CN(C)CCOc1ccc(-c2nc(-c3ccncc3)c(-c3ccc4c(c3)CC/C4=N\O)[nH]2)cc1` (10 µM), the SARS-CoV-2 infection rate was 96%. Consider `CCCCCCCCCCCCCCCC(=O)OC(C)C` [isopropyl-palmitate] (10 µM), for which the SARS-CoV-2 infection rate is 77%. Turning to `CN1CCC(c2c[nH]c3ccc(O)cc23)CC1` (10 µM), the SARS-CoV-2 infection rate was 101%. Regarding `Cc1[nH]cnc1CN1CCc2c(c3ccccc3n2C)C1=O` [alosetron] (10 µM), the SARS-CoV-2 infection rate is 98%.

With `CN1CCN(c2cc(-c3ccccc3)nc(N)n2)CC1` (10 µM), the SARS-CoV-2 infection rate was 94.5%. Consider `C[C@H](CCC(=O)O)[C@H]1CC[C@H]2[C@@H]3C[C@H](O)[C@@H]4C[C@H](O)CC[C@]4(C)[C@H]3CC[C@]12C` [Hyodeoxycholic acid (HDCA)] (10 µM), for which the SARS-CoV-2 infection rate was 102%. On to `Clc1ccc(C(c2ccc(Cl)cc2)C(Cl)(Cl)Cl)cc1` (10 µM), for which the SARS-CoV-2 infection rate was 106%.

As for `Cc1ccccc1C(=O)c1ccc(Nc2ccc(Br)cc2N)cc1Cl` (10 µM), the SARS-CoV-2 infection rate is 102%. With `COC(=O)N[C@H](C(=O)N1CCC[C@H]1c1ncc(-c2ccc(-c3ccc(-c4cnc([C@@H]5CCCN5C(=O)[C@@H](NC(=O)OC)C(C)C)[nH]4)cc3)cc2)[nH]1)C(C)C` [daclatasvir] (10 µM), the SARS-CoV-2 infection rate is 90.5%.

As for `CCCOc1ccc(C(=O)OCCN(CC)CC)cc1N` [proxymetacaine] (10 µM), the SARS-CoV-2 infection rate is 108%. Take `Cc1ncc(NC(=O)c2ccc(CN3CCN(C)CC3)c(C(F)(F)F)c2)cc1Nc1nccc(-c2cccnc2)n1` [flumatinib] (10 µM): the SARS-CoV-2 infection rate was 25.5% (active).

Regarding `CS(=O)(=O)CCNCc1ccc(-c2ccc3ncnc(Nc4ccc(OCc5cccc(F)c5)c(Cl)c4)c3c2)o1` [lapatinib] (10 µM), the SARS-CoV-2 infection rate was 111%. Take `c1cc(CN2CCCNCCNCCCNCC2)ccc1CN1CCCNCCNCCCNCC1` [plerixafor] (10 µM): the SARS-CoV-2 infection rate was 95.5%. As for `CCCN(CCC)C(=O)C(CCC(=O)O)NC(=O)c1ccccc1` (stereo not given) [proglumide] (10 µM), the SARS-CoV-2 infection rate was 107%. On to `NS(=O)(=O)Nc1ncnc(OCCOc2ncc(Br)cn2)c1-c1ccc(Br)cc1` (10 µM), for which the SARS-CoV-2 infection rate was 120%.

Regarding `CCCc1nc(C(C)(C)O)c(C(=O)OCc2oc(=O)oc2C)n1Cc1ccc(-c2ccccc2-c2nnn[nH]2)cc1` [olmesartan-medoxomil] (10 µM), the SARS-CoV-2 infection rate was 116%. For the compound `Cc1nn(-c2ccccc2)c(C)c1/C=N/N1CCN(Cc2ccccc2)CC1` (10 µM), the SARS-CoV-2 infection rate was 117%. Turning to `Cc1ncc(C[n+]2csc(CCO)c2C)c(N)n1` [thiamine] (10 µM), the SARS-CoV-2 infection rate is 96.5%. As to `CCN(CC)CCOC(=O)c1ccc(N)cc1` [procaine] (10 µM), the SARS-CoV-2 infection rate was 115%.

The values above are taken from the supplement of paper PMC13380429.
